KDM5B inh = KDM5B demethylase inhibition; Q9UGL1; KDM5B demethylase, FDH-coupled NADH fluorescence (FDH is formaldehyde dehydrogenase); Potency, µM (titrated, usually from 57.7 µM), actives largely listed as inhibitors; actives 2.6% (n = 220,000); AID 1347165; active = well fitted inhibition curve with a large enough effect; note: 0% is about no effect; nearly all actives have a fitted effect of over 70% in size
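Here, H3K4me3 peptide (12.5 µM in substrate mix) is demethylated by KDM5BΔAP, 200 nM final, after 10 min compound exposure. Formaldehyde product is coupled through FDH (0.25 U/mL in mix) to NADH fluorescence; 30-min ΔRFU feeds dose-response curves.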
Numbers without * were called inactive; i = inactive. Shown is part of a subset that was picked to be rich in hits. Potency is the fitted concentration of half-maximal effect.

SMILES | KDM5B inh
CN(C)C[C@@H]1CN(S(C)(=O)=O)C[C@H]1NC(=O)c1c[nH]c2ccccc12 | i
CC(C)c1ccc(-c2nnn(Cc3cc(=O)n4ccsc4n3)n2)cc1 | i
CN1CCC([C@@H]2CN(C(=O)c3ccc4[nH]ccc4c3)C[C@H]2C(N)=O)CC1 | i
Cc1nn(-c2ccccc2)c(C)c1CN(C)S(=O)(=O)c1cc(F)cc(F)c1 | i
CC(C)CCn1nc(C(=O)OCc2nnc(-c3ccccc3)o2)c2ccccc2c1=O | i
CC(C)CNC(=S)Nc1cccc(Cl)c1 | i
CSc1ccc(NC(=O)c2ccc3c(c2)CCC3)cc1 | i
O=C(NC1CCc2nn(CC3CC3)c(=O)n2CC1)c1n[nH]c2ccccc12 (stereo not drawn) | 28µM*
O=C(COc1ccccc1Cl)Nc1ccccc1OCc1cc(=O)n2ccccc2n1 | i
CC(C)CN1CCNC(=O)C1CC(=O)O (stereo not drawn) | i
CCCc1cc(C(=O)N2CCC(=O)N(CC3CC3)C(C(C)C)C2)cs1 (stereo not drawn) | i
COc1ccc(S(=O)(=O)NC[C@@H]2C=C(C)[C@H](CC(=O)N3CCN(c4ccccn4)CC3)C[C@H]2C(C)C)cc1 | 28µM*
O=c1[nH]c(=O)n(CCc2ccccc2)c2nccc(-c3ccc(F)cc3)c12 | i
COc1ccc(C2CC(=O)Nc3c2c(=O)[nH]c2ncnn32)cc1OC (stereo not drawn) | i
Cc1nn2c(c1-c1ccccc1-c1ccccc1)N(Cc1ccccc1)CCC2 | 32µM*
Cc1ccc2nc(-c3ccc(C)c(C)c3)cc(C(=O)O)c2c1 | i
COc1ccc2oc(=O)c(-c3nc(-c4ccccc4Cl)no3)cc2c1 | i
CCC(C(=O)NC12CC3CC(CC(C3)C1)C2)c1ccccc1 (stereo not drawn) | i
COc1ccc(CCC(=O)N2CCC[C@H]2c2nc(-c3ccc(OC)c(OC)c3)no2)cc1 | i
C=CCNc1nc(-c2ccc3c(c2)CC(C)N3S(C)(=O)=O)cs1 (stereo not drawn) | i
O=C(CCc1cccnc1)N1CC(COc2ccccc2)C2(C1)CN(c1ccccc1)C2 (stereo not drawn) | i
COc1ccc(-n2c(SCC(=O)N3CCc4ccccc43)nc3c(c2=O)SCC3)cc1 | i
Cc1nn2c(c1-c1ccccc1-c1ccccc1)N(C(=O)c1ccnn1C)CCC2 | i
O=c1cc(-c2ccccc2F)oc2ccc(Br)cc12 | i
Cc1cc(C(=O)Nc2ccccc2)c2ccccc2n1 | i
SMILES | KDM5B inh
Cc1nnc(-c2ccncc2)nc1C | i
O=C(COc1ccc2c(=O)c(-c3ccc(Cl)cc3)coc2c1)Nc1ccc2c(c1)OCCO2 | i
CCN(C(=O)c1cccc(F)c1F)[C@@H]1CCN(c2ncccc2C#N)C[C@H]1O | 28µM*
COc1ccc(-c2nc3c(C)cccc3cc2CN2CCC(O)CC2)cc1OC | i
COCCN1C(=O)c2ccc(C(=O)Nc3cccnc3)cc2C1=O | i
COCCN1CC2(CCCN(Cc3ccccc3OC)C2)CCC1=O (stereo not drawn) | i
COc1ccc(C(=O)NCc2nnc3ccc(-c4ccc(Cl)cc4)nn23)c(C)c1 | 25µM*
CN(C)C[C@@H]1CN(c2ccccn2)C[C@H]1NC(=O)CC1=CCCCC1 | 32µM*
COc1ccccc1CN1CCc2nc(C(=O)Nc3cccc(C(F)(F)F)c3)oc2CC1 | 35µM*
Cc1noc(C)c1CC(=O)N[C@@H]1CN(c2ccncn2)C[C@H]1CN(C)C | i
O=C(NCc1ccncc1)c1nc(-c2ccc(Br)o2)no1 | i
Cc1nn(-c2ccc(C(C)C)cc2)c(C)c1[C@@H]1C=C[C@@H](NC(=O)NCc2ccccc2)C1 | i
Cc1ccc(NS(=O)(=O)c2cc(-c3cnc(C)o3)ccc2C)c(C)c1 | i
Cc1nc(-c2ccccc2OC2CN(C(=O)c3cccc4[nH]ccc34)C2)no1 | 28µM*
Cc1cnn(CC(=O)N2CCCCCCNC(=O)CC2)c1 | i
O=C(NCc1ccccc1)C1COC2(CCN(C(=O)c3ccccc3F)CC2)N1C(=O)c1ccco1 (stereo not drawn) | i
S=C(NCc1cccc(Cl)c1)NCc1cccs1 | i
Cc1noc(-c2ccc(OC3CN(C(=O)Cc4ccccc4)C3)cc2)n1 | i
CCCCNC(=O)NC(=O)CN(C)CCCc1ccccc1 | i
CCCc1noc(-c2ccn3c(CNC(=O)c4ccccc4F)nnc3c2)n1 | 8.9µM*
COc1ccccc1C1=NOC(C(=O)Nc2ccc(OC(F)(F)F)cc2)C1 (stereo not drawn) | i
Cc1ccccc1-c1cc(O)c2c(c1)CN(C(=O)C1CCNCC1)CCO2 | i
CCn1nc(C(=O)OCC(=O)Nc2ccc(Cl)c(S(=O)(=O)N(C)C)c2)c2ccccc2c1=O | i
COc1ccc2c(c1)CCN=C2C[C@H]1CN(C(=O)C(C)(C)C)CC[C@H]1CC(=O)O | i
O=C1NCc2ccccc2CC12CCCN2Cc1ccc(O)cc1 (stereo not drawn) | i
SMILES | KDM5B inh
Cc1cccn2c(CC(=O)N[C@H](c3ccccn3)C3CC(O)C3)cnc12 (stereo partly drawn) | i
C/C(=N\NC(=O)C1CCCCC1)c1ccc(C2CCCCC2)cc1 | i
O=C(CSc1ccccc1)c1c[nH]c2ccccc12 | i
O=C(NCc1ccc(F)cc1)c1nc(-c2cccnc2)c2ccccn12 | 112µM*
O=C(c1ccc(F)c(C(F)(F)F)c1)N1CC2CCC1C2 (stereo not drawn) | i
COc1ccc(OC)c(-c2cc(-c3ccccc3)nc3c(C)noc23)c1 | 35µM*
COc1ccc(NC(=O)c2cc(NC(=O)C3CCC3)cc3nc(C)ccc23)cc1 | 25µM*
O=C(Nc1cnc(-c2ccccc2)nc1)c1ccccc1 | i
O=C(CCc1ncc(-c2ccc(F)cc2)o1)Nc1nccs1 | i
Cc1cc(C)c(C(=O)NC2CC2)c(C)c1 | i
Fc1ccc(/C=N/Nc2c(Cl)cc(Cl)cc2Cl)cc1F | i
CCCC1(CO)CCCN(Cc2ccc(OCC(=O)N3CCCC3)cc2)C1 (stereo not drawn) | i
Cc1ccc(-c2ccc3nnc(CNC(=O)c4cccc5[nH]ccc45)n3n2)cc1 | i
Cc1ccccc1NC(=O)COc1ncnc2ccc(Br)cc12 | i
COc1ccc(-c2nc3cccc(C)n3c2Nc2ccc3c(c2)OCCO3)cc1 | i
Cc1nn(-c2ccc(C(F)(F)F)cc2)c(C)c1[C@@H]1C=C[C@@H](NC(=O)c2ccc(N(C)C)cc2)C1 | 32µM*
Cc1oc2cc(OCCN3CCN(c4ccccc4)CC3)ccc2c(=O)c1-c1ccccc1 | i
CN(Cc1cccc2[nH]ccc12)C1CCc2nn(CC3CC3)c(=O)n2CC1 (stereo not drawn) | 25µM*
c1ccc(CCN2CCC(NC3CCCC3)CC2)cc1 | i
COc1ncccc1-c1cn(C)c(=O)n2cc(CN3CC[S+](=O)([O-])CC3)nc12 | i
CCN(C(=O)CN1CCC(c2cc3ccccc3[nH]2)CC1)C1CC1 | i
CCOC(=O)CCNC(=O)N1CCc2c(nc(-c3ccccc3)[nH]c2=O)C1 | i

Bioassay records (PubChem)
